Laboratory results as given in ChEMBL document CHEMBL3988442, “University of Dundee, Small-Polar-MMV Screening Library” (2021).
For some of these results: Measured potencies and affinities stand elsewhere.

What was measured:
Parameters in all cases: scale not given: direction of the effect not stated beside the values
[1] = target: Protein translocase subunit SecA (Escherichia coli (strain K12)) (UniProt P10408); assay: Assay to Identify E. coli SecA ATPase Inhibitors; format: functional; conditions: 30 µM
Sequence of Protein translocase subunit SecA (Escherichia coli (strain K12)) (P10408 whole entry): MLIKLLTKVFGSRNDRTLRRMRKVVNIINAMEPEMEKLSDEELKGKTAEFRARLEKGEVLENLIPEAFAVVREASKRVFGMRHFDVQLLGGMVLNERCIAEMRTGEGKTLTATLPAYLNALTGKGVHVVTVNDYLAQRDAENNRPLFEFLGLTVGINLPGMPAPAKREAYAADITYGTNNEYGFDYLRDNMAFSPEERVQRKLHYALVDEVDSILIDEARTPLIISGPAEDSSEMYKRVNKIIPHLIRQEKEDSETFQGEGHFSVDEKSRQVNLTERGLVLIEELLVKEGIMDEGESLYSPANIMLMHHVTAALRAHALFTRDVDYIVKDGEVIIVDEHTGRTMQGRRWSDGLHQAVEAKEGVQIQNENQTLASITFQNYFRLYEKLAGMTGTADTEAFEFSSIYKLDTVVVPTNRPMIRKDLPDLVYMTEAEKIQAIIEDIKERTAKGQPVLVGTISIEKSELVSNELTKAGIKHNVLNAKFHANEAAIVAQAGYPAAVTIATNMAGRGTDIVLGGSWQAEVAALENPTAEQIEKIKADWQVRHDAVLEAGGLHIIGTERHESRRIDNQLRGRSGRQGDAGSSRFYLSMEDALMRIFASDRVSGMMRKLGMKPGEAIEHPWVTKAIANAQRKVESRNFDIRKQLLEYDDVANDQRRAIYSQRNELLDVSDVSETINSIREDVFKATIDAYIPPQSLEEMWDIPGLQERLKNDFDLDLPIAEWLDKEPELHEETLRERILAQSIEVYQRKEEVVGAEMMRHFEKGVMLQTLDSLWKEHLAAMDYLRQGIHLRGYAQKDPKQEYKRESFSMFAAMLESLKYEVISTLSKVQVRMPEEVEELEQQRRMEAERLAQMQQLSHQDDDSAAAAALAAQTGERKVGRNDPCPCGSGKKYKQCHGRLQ

[2] = target: T1, Ubiquitin-activating enzyme e1, putative (Leishmania donovani (strain BPK282A1)) (UniProt E9BSI1); assay: Leishmania donovani Ubiquitin Activating Enzyme (LdE1); format: functional; conditions: 30 µM
T1 sequence (whole entry): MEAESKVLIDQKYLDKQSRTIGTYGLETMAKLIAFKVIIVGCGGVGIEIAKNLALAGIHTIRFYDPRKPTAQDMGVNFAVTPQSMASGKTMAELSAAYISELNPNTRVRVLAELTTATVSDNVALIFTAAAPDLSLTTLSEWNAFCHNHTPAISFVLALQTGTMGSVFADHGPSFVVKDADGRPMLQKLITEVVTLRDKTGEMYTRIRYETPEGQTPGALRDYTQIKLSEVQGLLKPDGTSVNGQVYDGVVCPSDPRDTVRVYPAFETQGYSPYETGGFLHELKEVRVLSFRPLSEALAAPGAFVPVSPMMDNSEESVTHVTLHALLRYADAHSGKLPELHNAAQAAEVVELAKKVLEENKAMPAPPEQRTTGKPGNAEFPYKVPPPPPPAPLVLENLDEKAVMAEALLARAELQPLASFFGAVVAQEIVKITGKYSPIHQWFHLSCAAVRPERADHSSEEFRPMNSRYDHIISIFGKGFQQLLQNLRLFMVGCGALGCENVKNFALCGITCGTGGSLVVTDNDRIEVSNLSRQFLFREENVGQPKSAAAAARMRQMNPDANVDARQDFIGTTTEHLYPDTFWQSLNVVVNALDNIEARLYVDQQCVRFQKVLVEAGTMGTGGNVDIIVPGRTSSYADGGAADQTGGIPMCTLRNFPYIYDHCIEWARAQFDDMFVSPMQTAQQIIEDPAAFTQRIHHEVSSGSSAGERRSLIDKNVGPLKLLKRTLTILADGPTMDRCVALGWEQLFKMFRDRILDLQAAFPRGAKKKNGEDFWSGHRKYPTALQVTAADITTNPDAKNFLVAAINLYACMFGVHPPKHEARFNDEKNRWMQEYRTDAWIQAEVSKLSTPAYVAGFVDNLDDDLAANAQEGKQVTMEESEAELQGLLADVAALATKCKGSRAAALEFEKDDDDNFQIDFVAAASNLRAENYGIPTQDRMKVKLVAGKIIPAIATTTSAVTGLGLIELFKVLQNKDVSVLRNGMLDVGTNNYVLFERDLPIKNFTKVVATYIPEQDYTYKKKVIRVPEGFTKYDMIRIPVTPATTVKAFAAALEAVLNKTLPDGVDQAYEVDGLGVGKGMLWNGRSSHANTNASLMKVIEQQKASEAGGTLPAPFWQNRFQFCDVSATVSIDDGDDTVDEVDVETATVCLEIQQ

[3] = target: AMP-activated protein kinase, AMPK (Homo sapiens) (UniProt P54646+O43741+P54619+Q9UGJ0+Q9Y478+Q13131+Q9UGI9); assay: AMP-dependent Kinase enzyme assay. An in vitro enzyme assay that detects ADP turnover that is directly proportional to AMPK activity. This uses naive AMPK that is activated during the assay with MK-8722; format: functional; conditions: 30 µM
[4] = target: Sialic acid-binding Ig-like lectin 9 (Homo sapiens) (UniProt Q9Y336); assay: Hs-Siglec9 ALPHAscreen SOP 20170721; conditions: 10 µM
Sequence of Sialic acid-binding Ig-like lectin 9 (Homo sapiens) (Q9Y336 whole entry): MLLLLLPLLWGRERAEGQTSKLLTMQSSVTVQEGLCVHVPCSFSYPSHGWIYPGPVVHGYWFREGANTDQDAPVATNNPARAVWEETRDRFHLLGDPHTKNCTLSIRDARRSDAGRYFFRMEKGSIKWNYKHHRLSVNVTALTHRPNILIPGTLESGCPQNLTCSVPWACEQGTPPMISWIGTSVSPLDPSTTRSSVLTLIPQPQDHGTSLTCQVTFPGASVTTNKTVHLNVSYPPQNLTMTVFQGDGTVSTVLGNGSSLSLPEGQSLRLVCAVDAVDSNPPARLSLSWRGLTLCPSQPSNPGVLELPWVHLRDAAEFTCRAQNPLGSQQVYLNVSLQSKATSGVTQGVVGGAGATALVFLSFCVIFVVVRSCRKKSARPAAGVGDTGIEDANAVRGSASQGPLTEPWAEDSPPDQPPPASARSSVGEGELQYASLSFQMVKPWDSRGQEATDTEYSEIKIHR

Trypanosoma cruzi = assay: Trypanosoma cruzi phosphomannomutase and mannose-1-phosphate guanylyltransferase assay; format: functional; conditions: 10 µM
[5] = target: T2, Arginase-2, mitochondrial (Homo sapiens) (UniProt P78540); assay: in vitro enzyme assay to detect the production of urea directly proportional to the activity of Arginase II; format: functional; conditions: 33.3 µM; note: in the data most compounds retested in dose-response had high values
T2 sequence (whole entry): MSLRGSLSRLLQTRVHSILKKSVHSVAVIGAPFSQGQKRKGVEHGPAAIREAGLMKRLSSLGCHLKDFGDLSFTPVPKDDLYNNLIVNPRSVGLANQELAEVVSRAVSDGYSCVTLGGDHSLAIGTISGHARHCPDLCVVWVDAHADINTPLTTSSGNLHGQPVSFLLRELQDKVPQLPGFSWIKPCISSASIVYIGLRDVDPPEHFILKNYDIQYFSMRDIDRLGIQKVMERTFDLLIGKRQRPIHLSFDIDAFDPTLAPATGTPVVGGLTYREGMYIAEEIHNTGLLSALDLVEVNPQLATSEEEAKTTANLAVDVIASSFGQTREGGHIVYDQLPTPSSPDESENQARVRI

[6] = target: T3, Proteasome subunit beta (Trypanosoma cruzi) (UniProt O96673); assay: Trypanosoma cruzi proteasome chymotrypsin-like activity (TcProtChymo) assay.; note: in the data most compounds retested in dose-response had high values; format: functional; conditions: 9.37 µM
T3 sequence (whole entry): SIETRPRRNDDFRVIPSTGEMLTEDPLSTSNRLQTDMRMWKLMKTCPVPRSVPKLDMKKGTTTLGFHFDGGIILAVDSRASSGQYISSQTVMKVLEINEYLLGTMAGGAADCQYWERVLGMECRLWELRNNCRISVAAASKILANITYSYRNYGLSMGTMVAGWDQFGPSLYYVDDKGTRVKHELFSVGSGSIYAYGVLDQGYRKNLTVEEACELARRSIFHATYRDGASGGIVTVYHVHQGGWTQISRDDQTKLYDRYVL

Homo sapiens = organism: Homo sapiens; assay: To identify inhibition of the IFN signalling (Jak-Stat) pathway via expression of an eGFP reporter gene under the control of an IFN-stimulated response element (ISRE) containing MxA promoter.; format: functional; conditions: 30 µM
[7] = target: T4, Tyrosyl-tRNA synthetase, putative (Trypanosoma cruzi (strain CL Brener)) (UniProt Q4DSP6); assay: Trypanosoma cruzi tyrosyl tRNA synthetase (TcYRS) _High Tyrosine SOP; format: functional; conditions: 30 µM; note: in the data most compounds retested in dose-response had high values
T4 sequence (whole entry): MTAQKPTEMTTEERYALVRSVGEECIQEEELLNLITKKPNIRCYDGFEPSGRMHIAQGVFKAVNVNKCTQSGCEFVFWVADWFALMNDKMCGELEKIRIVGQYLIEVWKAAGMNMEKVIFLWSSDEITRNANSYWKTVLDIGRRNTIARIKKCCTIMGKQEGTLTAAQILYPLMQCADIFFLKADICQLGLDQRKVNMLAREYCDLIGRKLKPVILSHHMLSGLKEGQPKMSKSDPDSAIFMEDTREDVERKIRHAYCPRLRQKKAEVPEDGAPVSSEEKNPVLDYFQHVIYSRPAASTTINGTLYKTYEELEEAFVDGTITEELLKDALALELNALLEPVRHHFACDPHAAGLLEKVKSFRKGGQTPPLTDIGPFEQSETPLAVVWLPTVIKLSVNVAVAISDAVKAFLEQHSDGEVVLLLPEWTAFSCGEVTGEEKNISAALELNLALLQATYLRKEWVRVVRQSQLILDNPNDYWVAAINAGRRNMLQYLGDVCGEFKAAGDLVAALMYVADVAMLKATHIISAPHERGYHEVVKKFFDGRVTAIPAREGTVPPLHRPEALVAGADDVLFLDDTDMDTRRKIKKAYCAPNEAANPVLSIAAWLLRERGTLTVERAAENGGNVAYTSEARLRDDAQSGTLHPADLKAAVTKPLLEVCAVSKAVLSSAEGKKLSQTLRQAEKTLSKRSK

[8] = target: T4, Tyrosyl-tRNA synthetase, putative (Trypanosoma cruzi (strain CL Brener)); assay: Trypanosoma cruzi tyrosyl tRNA synthetase (TcYRS) SOP; format: functional; conditions: 30 µM
[9] = target: Chromo domain-containing protein 1 (Saccharomyces cerevisiae (strain ATCC 204508 / S288c) (Baker's yeast)) (UniProt P32657); assay: ScCHD-1 Enzyme Inhibition Assay; format: functional; conditions: 30 µM; note: in the data most compounds retested in dose-response had high values
Sequence of Chromo domain-containing protein 1 (Saccharomyces cerevisiae (strain ATCC 204508 / S288c) (Baker's yeast)) (P32657 whole entry, the tested form may be a part): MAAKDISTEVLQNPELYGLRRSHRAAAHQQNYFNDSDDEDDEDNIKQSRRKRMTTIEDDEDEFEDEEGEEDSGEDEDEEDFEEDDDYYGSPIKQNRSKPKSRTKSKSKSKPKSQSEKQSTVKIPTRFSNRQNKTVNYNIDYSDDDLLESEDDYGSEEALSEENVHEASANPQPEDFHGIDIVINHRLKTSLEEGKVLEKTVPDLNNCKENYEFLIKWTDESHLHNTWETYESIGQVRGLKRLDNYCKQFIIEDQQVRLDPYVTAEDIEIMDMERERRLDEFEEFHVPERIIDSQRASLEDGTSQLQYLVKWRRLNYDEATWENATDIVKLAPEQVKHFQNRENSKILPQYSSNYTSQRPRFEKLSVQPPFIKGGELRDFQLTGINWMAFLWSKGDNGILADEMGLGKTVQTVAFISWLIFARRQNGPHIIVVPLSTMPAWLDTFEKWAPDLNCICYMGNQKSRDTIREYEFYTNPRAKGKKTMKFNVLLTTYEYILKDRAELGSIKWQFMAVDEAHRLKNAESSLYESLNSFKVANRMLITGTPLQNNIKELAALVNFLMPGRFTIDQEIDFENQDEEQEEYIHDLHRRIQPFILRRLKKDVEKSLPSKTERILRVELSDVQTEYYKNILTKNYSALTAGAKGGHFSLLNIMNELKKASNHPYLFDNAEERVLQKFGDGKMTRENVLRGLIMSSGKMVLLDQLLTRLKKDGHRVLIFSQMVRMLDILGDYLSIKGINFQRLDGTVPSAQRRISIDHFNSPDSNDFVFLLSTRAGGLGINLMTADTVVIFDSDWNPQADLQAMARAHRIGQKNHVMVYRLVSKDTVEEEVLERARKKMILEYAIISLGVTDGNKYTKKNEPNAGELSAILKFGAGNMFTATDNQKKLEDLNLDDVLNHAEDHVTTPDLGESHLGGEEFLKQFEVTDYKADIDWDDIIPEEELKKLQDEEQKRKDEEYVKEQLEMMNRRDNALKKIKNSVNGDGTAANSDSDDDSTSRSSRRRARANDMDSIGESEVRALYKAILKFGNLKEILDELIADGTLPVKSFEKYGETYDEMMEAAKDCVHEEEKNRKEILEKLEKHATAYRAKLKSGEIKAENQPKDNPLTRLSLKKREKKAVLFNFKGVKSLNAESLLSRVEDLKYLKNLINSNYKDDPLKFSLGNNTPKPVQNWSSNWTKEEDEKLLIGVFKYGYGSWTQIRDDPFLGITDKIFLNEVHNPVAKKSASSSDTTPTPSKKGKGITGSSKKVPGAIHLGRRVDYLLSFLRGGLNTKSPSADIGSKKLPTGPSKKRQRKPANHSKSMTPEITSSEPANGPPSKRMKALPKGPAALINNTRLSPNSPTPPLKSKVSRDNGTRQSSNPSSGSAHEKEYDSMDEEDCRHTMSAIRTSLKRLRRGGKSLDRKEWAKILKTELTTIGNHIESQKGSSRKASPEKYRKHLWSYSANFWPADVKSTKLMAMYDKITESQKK

Compound	Percent Effect [1] [%]	Percent Effect [2] [%]	Percent Effect [3] [%]	Percent Effect [4] [%]	Percent Effect (Trypanosoma cruzi) [%]	Percent Effect [5] [%]	Percent Effect [6] [%]	Percent Effect (Homo sapiens) [%]	Percent Effect [7] [%]	Percent Effect [8] [%]	Percent Effect [9] [%]
Cc1cc(C)n(C2CCCN(C(=O)c3ccc(F)cc3F)C2)n1 (stereo not given)	-11.1	-5.41	-1.04	0.0778	-3.91	-3.75	7.02	-1.41	5.94	6.1	2.92
Cc1ccoc1C(=O)N1CCOCC2(CCN(c3ncccn3)C2)C1 (stereo not given)	-3.09	5.41	-4.43	21.7	5.57	13.2	9.01	10.4	7.53	21	-6.03
CCOc1ccccc1C1CCCN1 (stereo not given)	-5.25	7.89	2.38	-2.36	1.27	-7.1	15.4	-5.78	-1.06	2.6	-7.12
Cc1nccn1C1CCCN(C(=O)c2ccc3c(c2)NC(=O)CO3)C1 (stereo not given)	-3.38	2.7	-9.28	-2.15	4.43	-1.2	14.1	-3.11	6.4	16.1	-9.9
CC(O)CC(C)(C)CNC(=O)NCc1cccc(-n2ccnc2)c1 (stereo not given)	-3.71	0	-1.99	-7.44	-2.83	-2.23	-2.83	18.3	-1.07	-1.24	4.12
CC(NC(=O)NCCCN1CCCCCC1)c1nncn1C (stereo not given)	-2.66	10.8	-6.67	18.7	6.78	-6.47	-5.03	18	5.94	18.3	-3.61
CCN1CC2(CCN(CCOCCO)CC2)CC(c2ccccc2)C1=O (stereo not given)	-1.44	8	-14.6	3.65	0.292	-3.12	15.2	14.3	2.73	8.64	-6.05
CC(C)N(C)C(=O)C1=NOC2(CCN(C(=O)c3ccccn3)C2)C1 (stereo not given)	3.88	2.74	-0.462	5.09	-5.95	-3.59	17.9	5.05	5.21	16.1	2.42
COc1ccnc(C(=O)N2CCCC(c3noc(C)n3)C2)c1 (stereo not given)	-0.16	-7.59	1.48	5.56	-0.85	0.76	3.03	-3.33	-2.46	-1.27	-3.23
Cc1cc(CN2CCOC(CN(C)c3cccnn3)C2)no1 (stereo not given)	-4.31	0	18.6	-5.84	3.23	-0.21	6.39	1.91	0.952	2.35	-18.6
NC(=O)NCC(=O)N1C[C@H]2CC[C@@H]1CN(Cc1ccccc1)C2	-4.49	5.48	6.44	-9.32	-0.979	-6.82	11.4	-13.6	6.45	7.5	-5.72
CCc1ccccc1CN1CC[C@@H](NC(=O)c2cccnc2)[C@H](O)C1	-2.67	1.39	-0.714	6.65	8.26	0	12.8	-21.1	3.16	10.3	-3.67
O=C(O)c1nnn(-c2ccc(OC(F)(F)F)cc2)c1-c1ccncc1	-2.53	21.1	-1.66	-2.5	3.8	3.55	20.4	2.21	3.19	15.6	41.3
Cc1cn2c(n1)CCC(NC(=O)c1nc(C)ncc1Cl)C2 (stereo not given)	-5.44	7.79	5.82	3.39	4.41	1.05	8.49	-7.16	4.76	18.8	-23.3
CC(=O)NCCc1ccc(C(=O)N2CCCC2c2cnn(C)c2)cc1 (stereo not given)	-1.4	21.1	-6.64	-8.62	2.89	-3.6	11.9	1.72	4.43	16.1	-8.59
CCN(C(=O)COC)C(c1cccnc1)c1cc(C)cc(C)c1 (stereo not given)	0.0465	2.74	4.88	27.6	-11.3	1.6	12.9	22.9	-2.08	-8.64	-2.33
O=C(NCCOc1ncc(Cl)cc1Cl)c1ccncc1F	-4.54	2.7	2.46	-3.73	5.08	-2.08	17.8	8.71	5.94	8.54	-7.35
CNC(=O)C1Cn2ccnc2C2(CCN(Cc3cccnc3)CC2)O1 (stereo not given)	-4.76	10.8	2.08	2.7	-0.684	-0.319	23.4	-1.62	9.73	25.6	-0.425
CN(CC(=O)N1CCC(C(O)c2ccccc2)CC1)c1cnccn1 (stereo not given)	-0.515	10.8	-0.406	9.65	-0.279	-2.77	8.62	13.4	5.94	23.2	-7.9
Cc1cnn(CC2CCCN2Cc2nnc(Cc3ccccc3)o2)c1 (stereo not given)	-4.98	10.8	-8.22	-3.85	-9.15	6.81	3.96	19.9	4.43	3.7	-4.25
